biological target: RAC-gamma serine/threonine-protein kinase (Homo sapiens) (UniProt Q9Y243); settings: at 1 µM
Sequence (Q9Y243 whole entry): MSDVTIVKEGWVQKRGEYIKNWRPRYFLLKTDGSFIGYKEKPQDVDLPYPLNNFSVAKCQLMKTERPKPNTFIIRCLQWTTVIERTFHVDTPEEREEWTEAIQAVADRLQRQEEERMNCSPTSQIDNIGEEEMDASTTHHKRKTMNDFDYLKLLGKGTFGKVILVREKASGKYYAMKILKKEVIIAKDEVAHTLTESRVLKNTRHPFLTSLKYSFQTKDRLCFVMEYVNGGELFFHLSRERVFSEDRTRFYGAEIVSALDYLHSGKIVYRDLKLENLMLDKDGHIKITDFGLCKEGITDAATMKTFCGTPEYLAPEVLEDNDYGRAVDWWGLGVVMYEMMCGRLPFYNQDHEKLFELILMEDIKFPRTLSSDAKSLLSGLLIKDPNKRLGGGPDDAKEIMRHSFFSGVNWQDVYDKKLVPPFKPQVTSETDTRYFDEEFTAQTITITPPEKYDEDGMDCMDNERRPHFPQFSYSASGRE

Structure (SMILES) | inhibition [%]
NC(=O)Cc1ccccc1Oc1nccc(-c2c(-c3ccc(F)cc3)ncn2C2CCNCC2)n1 | 1.21
NS(=O)(=O)c1ccc(Nc2cc(-c3ccc(O)c(F)c3)n[nH]2)cc1 | -2.28
Clc1ccc(CNc2nccc(-c3cnn4ncccc34)n2)cc1 | 1.14
COc1ccc2cc(-c3c(-c4ccncc4)nc(-c4ccc([S+](C)[O-])cc4C)n3C)ccc2c1 (stereo not given) | 1.08
NS(=O)(=O)c1ccc(N/N=C2\C(=O)Nc3ccc(-c4cnco4)cc32)cc1 | -0.96
O=C1Nc2ccccc2/C1=C/Nc1ccc(-n2cncn2)cc1 | 2.21
Fc1ccc(-c2ncn(C3CCNCC3)c2-c2ccnc(Oc3ccc(Oc4ccccc4)cc3)n2)cc1 | 4.62
COc1cc2ncn(-c3cc(OCc4ccccc4C(F)(F)F)c(C(C)=O)s3)c2cc1OC | 1.31
CN(C)CCOc1ccc(-c2cc(-c3ccc4c(c3)CCC4=NO)c(-c3ccncc3)o2)cc1 | 5.79
Cc1ccc(NC(=O)c2ccoc2)cc1-c1ccc(C(=O)NCC2CC2)cc1 | 1.87
O=C(Nc1n[nH]c2nc(-c3ccc(O)cc3)c(Br)cc12)C1CC1 | 12.5
COc1cc(N2CCN(C(C)C)CC2)ccc1Nc1nc(Nc2ccc(F)cc2C(=O)NC[C@@H](O)CO)c2cc[nH]c2n1 | -1.37
COc1ccc2cc(-c3c(-c4ccncc4)nc(-c4ccc(S(C)(=O)=O)cc4C)n3C)ccc2c1 | 4.98
CCN(CC)Cc1ccc(Nc2nccc(-c3cnn4ncccc34)n2)cc1 | -1.26
c1ccc(Oc2ccc(Nc3ncc(-c4ccccc4)o3)cc2)cc1 | 1.21

— ChEMBL document CHEMBL1961873, “Compounds: GSK PKIS; Assays: Nanosyn kinase panel” (2012)
